# Measured values: PubChem BioAssay AID504594 (Broad Institute, 2011)
# Hit rate of the full screen: of about 2,000 compounds, fewer than 10 were called active. Only a sample is shown. A number with no mark means an inactive call.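 How the source made its calls: active means growth inhibition of at least 75% in every replicate, which also brings the mean inhibition to 75% or more; inconclusive means mean inhibition 75% or more but some replicate under 75%; inactive means the rest.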
# Assay: reduced viability of yeast carrying PfHsp90 – S. cerevisiae, BacTiter-Glo luminescence, antimalarial PfHsp90 inhibitor project, primary screen (AID 504594);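 further: 0% = DMSO neutral control wells and 100% = 20 µM radicicol control wells; higher value means stronger growth inhibition because the sign is flipped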
# Conditions: S. cerevisiae expressing PfHsp90, BacTiter-Glo growth, 48 h; at 9.4 µM; stronger effect = higher value
row,Structure (SMILES),growth inhibition
1,COc1cc2c3cc1Oc1cc(ccc1O)C[C@@H]1c4c(cc(OC)c(O)c4Oc4ccc(cc4)C[C@H]3N(C)CC2)CCN1C,-1.85%
2,Cn1c(O)c(C=NCCc2c[nH]c3ccccc23)c(=O)n(C)c1=O,-4.75%
3,O=S(=O)(c1ccc(F)cc1)N1CCCCC1c1cccnc1 (stereo not given),-1.69%
4,O=C1NC(=O)C2(Cc3ccccc3N3CCCC32)C(=O)N1c1ccc(Cl)cc1 (stereo not given),-0.293%
5,CC(C)(C)C(O)C(Oc1ccc(Cl)cc1)n1cncn1 (stereo not given),96.5% (active)
6,c1ccc(Cn2ccnc2)cc1,-14.6%
7,Clc1ccc(CSC(Cn2ccnc2)c2ccc(Cl)cc2Cl)cc1 (stereo not given),95% (active)
8,C[N+]1(C)CCN(c2ccccc2)CC1,4.14%
9,CN1CCN(C(=O)OC2c3nccnc3C(=O)N2c2ccc(Cl)cn2)CC1 (stereo not given),6.28%
10,CCOc1ccc(N2C(=O)NC(=O)/C(=C\c3cc(OC)c(OC)cc3[N+](=O)[O-])C2=O)cc1,-0.939%
